The record followed here is the supplement of paper PMC11417369.

Over roughly 25,000 sequences, “ln(normalized median fluorescence intensity)” has its median near 9.3; the highest 2% begin near 10. Many of the other results were omitted from the sample, so the highest values are more common in it than they were.

The test system of the assay is PF3D7_0420300 AP2 domain 1 (GST-tagged). Kind of assay: gcPBM binding intensity (ln(normalized median fluorescence intensity)); higher = stronger DNA binding. In short, it runs like this:
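After 1 h on an Agilent 4 × 180k array of primer-extended double-stranded 36-bp intergenic genomic probes and negative controls, bound GST-tagged P. falciparum DNA-binding domains were detected with Alexa488 anti-GST antibody and scanned at 488 nm. The domains had been expressed in E. coli, and binding took place in 1× PBS with 1% milk, 0.2 mg/ml BSA, 0.5% salmon testes DNA and 0.03% Triton X-100. Binding intensity is the highest Masliner-normalised natural-log median intensity across replicate spots of either probe orientation.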
“AAATATATATATAGTACATGCAGTAGATAATTTAAT [TGCATGCA_site299]”: the “gcPBM binding intensity (ln)” value was found to be 9.51. Regarding “TTTTGTTATTATAAATAGTAACATTTGTGAATATAT [TGCATGCA_negctrl_site132]”, the “gcPBM binding intensity (ln)” value turned out to be 8.92. With “TTTCTATTTCCTTCACATCTTTTCATCTTTTTTTTT [CACACA_negctrl_site1110]”, the “gcPBM binding intensity (ln)” value was 9.71. With “TTCGGAAAAATTAAAGCACACAAAAAAAAATAAAAA [CACACA_site8296]”, the “gcPBM binding intensity (ln)” value was 9.45. Then “TACATAAATTAAAACACACACACACTAATAAAAAAA [CACACA_site8712]”, with 10.1. The result for “GAAAAAAAAAAAAAAAAAAAAAGGAAAAAAGTGAAA [CACACA_negctrl_site996]” reads 9.21; that for “GCTTAATACAGAATAACACACAAAATAAATAAATAA [CACACA_site4041]”, 9.56.

Consider “TACAACCTTTAGACAAGTACAAGAATTATATGTGGC [XGTACX_site4581]”, for which the “gcPBM binding intensity (ln)” value turned out to be 9.4. Then “AAACTTGTAAGAAACACACACACACCCATATATATA [CACACA_site797]”, with 10.1; and “AAATAAAACAGACACACACACACATACACAAAAAAA [CACACA_site7753]”, with 10.2. Then “TATAAATATACACCCACACACATATATATATATATA [CACACA_site3745]”, with 9.66; and “CGTGGGAGCGGACACACACACACACCCATATATATA [CACACA_site4340]”, with 10.1; and “CATATACATAAACACACACACACATAAATAAATATA [CACACA_site4864]”, with 10.2. The result for “AAGTAAAAAAATAGCACACACACAAAAACACAGACA [CACACA_site4839]” reads 10.2; that for “GATAATACATAAATTTATAAGTGGAAGAATAAATAA [CACACA_negctrl_site698]”, 9.32. Turning to “AAATTCCACGAACACACACACATATAAATAAATAAA [CACACA_site6697]”, the “gcPBM binding intensity (ln)” value was found to be 9.97. Then “TGATATCTTAAGAAATGTACAAAGATATAACCATTT [XGTACX_site1913]”, with 9.11. “TAATTTTTTTTAAATACACACTGAAATGTGAATTTT [CACACA_site4476]”: the “gcPBM binding intensity (ln)” value is 8.96. With “AGAAAGAAAGAATACACACACACATATATATATATC [CACACA_site3744]”, the “gcPBM binding intensity (ln)” value is 10.4. Then “CGCTTTATTTATATATGTACATATATATATATATAC [XGTACX_site5012]”, with 9.33.

In the case of “AATATTATTTAGGAGCGTACGTTTTATTTACATATT [XGTACX_site5188]”, the “gcPBM binding intensity (ln)” value was found to be 9.4. The result for “TATATTATGACCACCACACACCTATACACATAACAT [CACACA_site7199]” reads 9.62; that for “TTTTATGTAATTATTTGTACATATGCCTCTTAAACT [XGTACX_site748]”, 9.19. For “AATAAATAAATAAATATATATATATATATATATATA [CACACA_negctrl_site708]”, the “gcPBM binding intensity (ln)” value was determined as 8.86.

With “TATATTGATGATGATAGTACGTATGATTAGAAAAAA [XGTACX_site8989]”, the “gcPBM binding intensity (ln)” value worked out at 9.18. The result for “TTATATTCTAGAGACACATGCGATTTTTTATTTTAT [TGCATGCA_site649]” reads 9.42; that for ACTTATTTATTTTTAGTGCATTTAGTTTTATTTTAT, 9.63; that for “TAATTATGCCAACACACACACACACCCAACTAAAAA [CACACA_site8823]”, 10.2. The result for “TTTTTATTATAAGGTCGTACAATTGTAATTATTGTA [XGTACX_site1413]” reads 9.23; that for “TTTTTTTTTTTTAATTAACACACATAAATATATATA [CACACA_site9077]”, 9.11; that for “ATATTTTATATGTTCACACATACATAAACATATTTT [CACACA_site4948]”, 9.34. “AATTTTTATACGGATACACACAAAAAAAAATAAAAA [CACACA_site897]”: the “gcPBM binding intensity (ln)” value came out at 9.53. Turning to “ACAAAAAAAAAAAAAATACACACACATAAAAAAAAA [TGCATGCA_negctrl_site333]”, the “gcPBM binding intensity (ln)” value came out at 9.72. The result for “TAATATTATTATTTTACACACTTTTTTCCTTTTATC [CACACA_site2457]” reads 9.45; that for “AACAGACAGAAACACACACACATATATATATATATA [CACACA_site3394]”, 9.81; that for “ATTTTTTTTTTTTTTTTGGGGGGGTATACTTTTAAA [CACACA_negctrl_site1020]”, 10.8. Take “ATAATTAACAAATACACACACACACCCAGACAAAAA [CACACA_site4445]”: the “gcPBM binding intensity (ln)” value stood at 10.2. For “AAAAAAAAAAAAAAAACACACATACACGCACGCACA [CACACA_site7569]”, the “gcPBM binding intensity (ln)” value was found to be 9.72. Take “TGTAAATATATATATACACACACACCGAAGCAATAG [CACACA_site8960]”: the “gcPBM binding intensity (ln)” value came out at 10.1. Regarding “CATATACTCGGACACACACACACACCGACAAAAAAA [CACACA_site4433]”, the “gcPBM binding intensity (ln)” value came to 10.1.

As for “TTTAATCATATGTTATATAATAAGCCCCCCCCCCAA [CACACA_negctrl_site486]”, the “gcPBM binding intensity (ln)” value worked out at 10.4. Then “TTAATACCCGGACACACACACACAAAATAAAATACA [CACACA_site4296]”, with 10.2; and “TAAATTTATAGACACACACACATATAAATAAATATA [CACACA_site6530]”, with 10. The result for “CACGCATACAGACACACACACACACCGATATATATA [CACACA_site8113]” reads 10.3. For the sequence “ACTTATATAAAACATTAACACACAAAGAAAAAAAAT [CACACA_site8529]”, the “gcPBM binding intensity (ln)” value came to 9.96. For “TATAAGAGAATATATACACACAAAAATATATACAGT [CACACA_site1668]”, the “gcPBM binding intensity (ln)” value was 9.89. The result for “CGCGCACCCAGACACACACACACACCGATATATATA [CACACA_site8687]” reads 10.2. The result for “CAGTAGTATATACTATGTACATATTTATATTATATT [XGTACX_site4964]” reads 9.22; that for “TAATAAACCAAACTAAACAATATATCAAAAAGCACA [CACACA_negctrl_site269]”, 9.75; that for “AAAAAATCACAACACACACACACACTAATAAAAAAA [CACACA_site8410]”, 10.2. Then “CCAACATGCCCACGCACACACAAAAAAAGCATGCAT [CACACA_site4217]”, with 9.58; and “AAATATTATACAAAAAAAAAAAAAAAAAAAATATAT [CACACA_negctrl_site52]”, with 9.39. Take “CATACTCACCAACACACACACACACCCATATAGAAT [CACACA_site592]”: the “gcPBM binding intensity (ln)” value turned out to be 10.2. The result for “TTTGAAGGAAGGGGGGGAGGGGCCATAACAAAGGAA [GTGCAC_negctrl_site408]” reads 10.4. Then “ACCATACATACATACACACACACACGCATATTTATA [CACACA_site7386]”, with 10.4. As for “ATCAGTCGGCAGGACAGTACACAGTAGCCAGAAAAT [XGTACX_site2550]”, the “gcPBM binding intensity (ln)” value was determined as 9.49. The result for “TTCTTACATGAGTGTACACACTTTTTTTCAGAAAAT [CACACA_site4215]” reads 9.19.

As to “AAAAAAAAAAGACACACACACAATAGTATATAAATC [CACACA_site6579]”, the “gcPBM binding intensity (ln)” value worked out at 10.2. The result for “TCATTTCACAAACACACACACACAATATATTTCCTT [CACACA_site3905]” reads 10.1; that for “TACAAACAGACATATACACACAAAAAAAAAATAAAA [CACACA_site2562]”, 9.91. The result for “TTCATTCTATAAAACACACAAATATTTTTGTATCCC [CACACA_site6458]” reads 9.2. The result for “TATAAAAAATAATACACACACATGGCGACAAAATAA [CACACA_site2420]” reads 10.2; that for “CCATAAAAAGGATACACACACACACCCACATATATA [CACACA_site903]”, 10.2.
